Results on 14 molecules are retold here after PubChem BioAssay (NCI).

Test systems include NCI-H23 lung; NCI-H226 lung; NCI-H322M lung; HOP-62 NSCLC; NCI-H460 lung; HOP-92 NSCLC; NCI-H522 lung; A549/ATCC NSCLC; 786-0 renal; COLO 205 colon.
Holding throughout (experiment): NCI-60 one-dose screen, 48 h (100 = growth as untreated, 0 = no growth, -100 = all killed)
What all share (details): 10 µM unless noted

The panel holds about 83,000 compounds, 20% with a hit somewhere; the sample as a whole holds those more often.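 Cells were grown in 96-well plates and exposed to the test compound at a single concentration for 48 hours; results are reported as percent growth, with values below 10 considered active.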 Values without a mark were called inactive. The source made the active and inactive calls.

Take `C=CCn1c(C)nc2ccc(Nc3nc(Nc4ccc(F)cc4)nc4ccccc34)cc21`: the growth was 56% in the experiment on NCI-H23 lung; 85.4% in the experiment with NCI-H226 lung; 85.5% in the experiment with NCI-H322M lung; 75.9% with HOP-62 NSCLC; 63.4% in the experiment on NCI-H460 lung; -0.386% (active) in the experiment on HOP-92 NSCLC. Further, the growth with NCI-H522 lung was 57.9%; in the experiment with A549/ATCC NSCLC, 52.1%; in the experiment with 786-0 renal it was 76.7%; in the experiment on COLO 205 colon it was 43.7%.
Take `C=C1C(=O)O[C@H]2[C@H]1CC/C(Cn1cc(-c3ccsc3)nn1)=C\CC[C@@]1(C)O[C@@H]21`: the growth in the experiment with NCI-H23 lung is -14.9% (active); in the experiment on NCI-H226 lung it was 7.54% (active); in the experiment on NCI-H322M lung it was 72.7%; in the experiment on HOP-62 NSCLC it was 28.4%; in the experiment on NCI-H460 lung, 41%; in the experiment with HOP-92 NSCLC it was -72.9% (active). The growth with NCI-H522 lung was -67.8% (active); with A549/ATCC NSCLC, 13.8%; in the experiment with 786-0 renal, -86.7% (active); in the experiment with COLO 205 colon it was -61% (active).
In the case of `COc1cccc(-c2nc3sccn3c2-c2ccnc(NCCCNS(=O)(=O)c3ccc(F)cc3)n2)c1`, the growth in the experiment on NCI-H23 lung is 16.2%; with NCI-H226 lung it was 13.7%; in the experiment with NCI-H322M lung, 64.7%; with HOP-62 NSCLC, 82.4%; in the experiment on NCI-H460 lung, 40.3%; in the experiment with HOP-92 NSCLC, 61.5%. For the same molecule, the growth in the experiment on NCI-H522 lung was 14%; with A549/ATCC NSCLC, 41.6%; with 786-0 renal, 44.1%; with COLO 205 colon, 17.1%.
Turning to `COc1c(NC[C@H]2OC(O)[C@H](O)[C@@H](O)[C@@H]2O)c(=O)c1=O` (stereo not given in full), the growth in the experiment on NCI-H23 lung is 97%; in the experiment on NCI-H226 lung, 98.3%; with NCI-H322M lung, 98%; in the experiment on HOP-62 NSCLC it was 102%; in the experiment with NCI-H460 lung, 104%; in the experiment on HOP-92 NSCLC, 95.6%. Further, the growth in the experiment with NCI-H522 lung was 114%; in the experiment with A549/ATCC NSCLC, 94.2%; with 786-0 renal, 102%; with COLO 205 colon it was 112%.
For the molecule `O=S(=O)(NCCCNc1nccc(-c2c(-c3ccccc3)nc3sccn23)n1)c1ccc(F)cc1`, the growth is 38% with NCI-H23 lung; 24.2% in the experiment on NCI-H226 lung; 68.3% in the experiment on NCI-H322M lung; 89% with HOP-62 NSCLC; 47.9% with NCI-H460 lung; 86.9% with HOP-92 NSCLC. For the same molecule, the growth with NCI-H522 lung was 38.4%; in the experiment on A549/ATCC NSCLC, 43.6%; in the experiment on 786-0 renal, 44.8%; with COLO 205 colon it was 17.9%.
`c1ccn2nnnc2c1`: the growth is 94.8% in the experiment on NCI-H23 lung; 111% with NCI-H226 lung; 102% in the experiment with NCI-H322M lung; 87% with HOP-62 NSCLC; 105% with NCI-H460 lung; 103% in the experiment on HOP-92 NSCLC. Also, the growth in the experiment with NCI-H522 lung was 101%; with A549/ATCC NSCLC, 94.3%; with 786-0 renal it was 94.3%; in the experiment on COLO 205 colon, 90.6%.
With `COc1ccc(OC)c(-c2ccc(-c3ccccc3N)c3[nH]c4ccccc4c23)c1`, the growth with NCI-H23 lung was 74.5%; with NCI-H226 lung it was 75.2%; with NCI-H322M lung, 90.1%; with HOP-62 NSCLC it was 80.9%; in the experiment on NCI-H460 lung, 92.3%; in the experiment on HOP-92 NSCLC, 80.8%. The growth with NCI-H522 lung is 56.9%; with A549/ATCC NSCLC, 68.7%; in the experiment with 786-0 renal, 83.6%; in the experiment on COLO 205 colon it was 87.5%.
`O=S(=O)(c1ccccc1)n1ccc(-c2ccc3c(c2)CCO3)n1`: the growth with NCI-H23 lung is 78.4%; with NCI-H226 lung, 64.6%; in the experiment with NCI-H322M lung, 91.4%; with HOP-62 NSCLC it was 98.8%; in the experiment on NCI-H460 lung, 87.3%; in the experiment on HOP-92 NSCLC, 41.8%. Further, the growth with NCI-H522 lung was 61.7%; with A549/ATCC NSCLC, 78.8%; with 786-0 renal, 90.3%; with COLO 205 colon, 96.9%.
In the case of `CCCC(C(=O)OCC)C(C)OC(=O)OCC` (stereo not given), the growth with NCI-H23 lung was 100%; with NCI-H226 lung, 101%; in the experiment with NCI-H322M lung it was 100%; in the experiment with HOP-62 NSCLC, 93.3%; with NCI-H460 lung, 113%; in the experiment with HOP-92 NSCLC it was 90.2%. The growth in the experiment with NCI-H522 lung is 86.1%; with A549/ATCC NSCLC, 104%; in the experiment with 786-0 renal, 99.5%; in the experiment with COLO 205 colon, 103%.
`O=C(NCCCN1CCN(CCCNC(=O)C2CCCCC2)CC1)C1CCCCC1`: the growth in the experiment with NCI-H23 lung was 111%; in the experiment on NCI-H226 lung, 105%; in the experiment on NCI-H322M lung, 91.9%; with HOP-62 NSCLC it was 94.7%; in the experiment on NCI-H460 lung, 101%; in the experiment with HOP-92 NSCLC, 70.5%. Moreover, the growth was 95% in the experiment on NCI-H522 lung, 101% with A549/ATCC NSCLC, 96.5% with 786-0 renal and 104% in the experiment with COLO 205 colon.
`COc1cccc2cc(-c3cc4ccccc4[nH]3)c(=NC(=O)c3ccc(Cl)cc3)oc12`: the growth was 40.2% with NCI-H23 lung; 83.2% in the experiment on NCI-H226 lung; 93.3% in the experiment with NCI-H322M lung; 57.7% with HOP-62 NSCLC; 85.3% with NCI-H460 lung; -0.489% (active) in the experiment on HOP-92 NSCLC. For the same molecule, the growth with NCI-H522 lung was 9.69% (active); in the experiment on A549/ATCC NSCLC, 65.5%; with 786-0 renal, 69.5%; with COLO 205 colon, 100%.
For the molecule `CNC(=O)Cc1nc(-c2cccc(NS(=O)(=O)c3c(F)cccc3F)c2F)c(-c2ccnc(Nc3ccccc3)n2)s1`, the growth with NCI-H23 lung was 56%; in the experiment on NCI-H226 lung, 74.3%; with NCI-H322M lung it was 60.8%; in the experiment on HOP-62 NSCLC, 43.3%; in the experiment with NCI-H460 lung, 94%; in the experiment with HOP-92 NSCLC it was 17.3%. Also, the growth in the experiment on NCI-H522 lung is 54.8%; in the experiment with A549/ATCC NSCLC, 55.3%; in the experiment with 786-0 renal, 64%; with COLO 205 colon, 7.06% (active).
On to `O=C(Nc1ccc(Br)c(Cl)c1)c1cc(F)ccc1O`, for which the growth in the experiment on NCI-H23 lung was -9.2% (active); in the experiment on NCI-H226 lung it was -23.8% (active); with NCI-H322M lung, 9.4% (active); with HOP-62 NSCLC, 0.0415% (active); in the experiment on NCI-H460 lung it was 3.85% (active); in the experiment with HOP-92 NSCLC it was -14.4% (active). Besides, the growth is 0.474% (active) in the experiment with NCI-H522 lung, 8.88% (active) in the experiment on A549/ATCC NSCLC, 7.91% (active) in the experiment with 786-0 renal and 41.5% in the experiment on COLO 205 colon.
`CC1CCN(C(=O)CSc2nc3sc4c(c3c(=O)[nH]2)CCCC4)CC1`: the growth with NCI-H23 lung is 113%; in the experiment with NCI-H226 lung it was 100%; with NCI-H322M lung, 104%; in the experiment with HOP-62 NSCLC, 103%; with NCI-H460 lung it was 120%; in the experiment with HOP-92 NSCLC it was 88.2%. Besides, the growth in the experiment with NCI-H522 lung is 89.9%; in the experiment on A549/ATCC NSCLC it was 106%; in the experiment on 786-0 renal, 110%; in the experiment on COLO 205 colon it was 112%.
